Source: PubChem
Shown are actives, neighbours in structure and some others; about 27% of the full set was active somewhere.
CYP2C19 act: activators of human cytochrome P450 2C19. recombinant CYP2C19, luciferin-H EGE luminescence; hits give high values; 0 = fully inhibited enzyme, 1 = untreated enzyme. activation factor at 5 µM. 96,000 tested, under 10 active. P33261;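 active = activation factor of at least 2 at 5 µM in the primary screen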
CYP2C9 inh: inhibitors of human CYP2C9. P11712. CYP2C9 Supersomes, luciferin-H conversion, luminescence. inhibition, % at 5 µM. actives 20% (n = 96,000). AID 777;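 active = blocking of liver enzyme CYP2C9 beyond about 50% at 5 µM, limit read from the data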
CYP2C9 act: increases human cytochrome P450 2C9 activity | recombinant CYP2C9, luciferin-H conversion, luminescence; hits give high values; factor 1 = untreated enzyme, 0 = blocked | activation factor at 5 µM | actives 1.4% (n = 96,000) | AID 1024;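 active = activation factor of 2 or more for CYP2C9 at a 5 µM dose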
sEH inhibitor: soluble epoxide hydrolase (human) inhibition; inhibition, % at 2 µM; recombinant human sEH enzymatic activity assay; actives 0.34% (n = 91,000); P34913; in the data active = inhibition above about 80%
Target sequence (P34913 whole entry, looked up): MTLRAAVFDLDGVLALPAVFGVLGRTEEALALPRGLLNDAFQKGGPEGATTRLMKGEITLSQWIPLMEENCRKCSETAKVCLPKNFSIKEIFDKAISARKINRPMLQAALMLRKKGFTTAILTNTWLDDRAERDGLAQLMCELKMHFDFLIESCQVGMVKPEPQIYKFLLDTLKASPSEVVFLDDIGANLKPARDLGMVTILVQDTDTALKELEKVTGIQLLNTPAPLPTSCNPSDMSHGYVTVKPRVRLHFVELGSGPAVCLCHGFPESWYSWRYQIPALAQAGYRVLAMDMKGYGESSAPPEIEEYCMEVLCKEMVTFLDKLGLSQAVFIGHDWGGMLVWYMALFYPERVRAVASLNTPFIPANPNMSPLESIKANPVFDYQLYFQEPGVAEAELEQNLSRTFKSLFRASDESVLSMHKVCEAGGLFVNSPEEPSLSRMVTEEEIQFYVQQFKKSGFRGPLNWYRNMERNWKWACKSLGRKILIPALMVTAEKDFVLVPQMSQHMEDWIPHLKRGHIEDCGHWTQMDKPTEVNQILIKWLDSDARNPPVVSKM
sEH act: activators of human soluble epoxide hydrolase. AID 717. P34913. actives 0.04% (n = 91,000). purified human sEH enzymatic activity, activator screen. activation, % at 2 µM; in the data active = activation above about 37%
CYP2C19 inhib: inhibitors of human CYP2C19; CYP2C19 Supersomes, luciferin-H EGE luminescence, 30 min; actives 21% (n = 96,000); inhibition, % at 5 µM;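 active = CYP2C19 inhibition above a set limit at 5 µM in the primary screen, cut at about 50% in these data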
Large screens that a line does not name were inactive.

Cc1cc2c(c(=O)n1CCCn1ccnc1)C(c1ccco1)C(C#N)=C(N)O2 (stereo unspecified)	CYP2C9 inh 100, CYP2C19 inhib 76
COc1cc(OC)c(C2CC(=O)N3CN(c4ccccc4C)CSC3=C2C#N)cc1OC (stereo unspecified)	CYP2C9 inh 86 (no result: sEH inhibitor, sEH act)
COc1ccccc1Nc1ccc(C(=O)NC2CCCCC2)cn1	CYP2C9 act 2
CC(=O)N1CCN(c2ccc(NCc3ccc4c(c3)OCO4)cc2)CC1	none
Cc1onc(-c2ccccc2)c1C(=O)NCCc1ccc(S(N)(=O)=O)cc1	none
CC(C)n1nnc2ccccc2c1=O	none
CC1=C(C(=O)NCCN2CCOCC2)C2(CCC(C)CC2)OC1=O (stereo unspecified)	none (no result: sEH inhibitor, sEH act)
COc1cc(OC)cc(C(=O)NCCOc2ccccc2)c1	CYP2C19 inhib 62.3
O=C(c1ccc2c(c1)OCO2)N1CCN(c2ccccc2)CC1	CYP2C19 inhib 88
O=C(CCCn1c(=O)c2ccccc2n(Cc2ccccc2)c1=O)NCc1ccco1	CYP2C19 inhib 90.1
COc1ccc(S(=O)(=O)N(C)CC(=O)Nc2cccc(C(C)=O)c2)cc1C	none
O=C(Oc1ccc(Cl)cc1)c1ccc2nccnc2c1	none
Cc1ccc(C(C)C)c(OCCNS(C)(=O)=O)c1	none
FC(F)(F)c1nnc2ccc(NCn3nnc4ccccc43)nn12	CYP2C9 inh 68
COCCNS(=O)(=O)c1ccc(F)c(OC)c1	none
CN(CC(=O)O)S(=O)(=O)c1cccs1	none (no result: sEH inhibitor, sEH act)
CCNC(=S)NC1CC2CCC(C1)N2Cc1ccccc1 (stereo unspecified)	CYP2C19 inhib 51.7
Cc1cccc(NC(=O)N(C)Cc2cccs2)c1	none
COc1ccc(NC(=O)NCc2ccncc2)cc1	CYP2C9 inh 60
Cc1ccccc1NC(=O)/C=C/c1cccc(C(F)(F)F)c1	CYP2C9 act 2.2
Cc1[nH]n(-c2ccccc2)c(=O)c1/C=N/Nc1nncc(-c2ccccc2)n1	CYP2C9 inh 82.0, CYP2C19 inhib 59.3
CCN(CC)c1ccc(-c2nc3cnccn3c2NC2CCCC2)cc1	CYP2C9 inh 98, CYP2C19 inhib 94
CCC1Oc2ccc(C)cc2N(CC(=O)NCCC2=CCCCC2)C1=O (stereo unspecified)	CYP2C19 inhib 99 (no result: sEH inhibitor, sEH act)
COc1ccc(CCN2C(=O)C3CC(C)=C(C)CC3C2=O)cc1OC (stereo unspecified)	none
COC(=O)c1ccc(OCCN2C3=NCCN3c3ccccc32)cc1	none (no result: sEH inhibitor, sEH act)
COCCn1c(SCC(=O)Nc2ncc(C)s2)nc2sc3c(c2c1=O)CCC3	CYP2C9 inh 52
CCCC(=O)Nc1cc(C)c(NC(=O)c2ccccn2)cn1	CYP2C19 inhib 54.5 (no result: sEH inhibitor, sEH act)
COCCCNC(=O)c1ccc(-n2nc(C(F)(F)F)cc2-c2cccs2)cc1	CYP2C9 inh 50, CYP2C19 inhib 53
CC1(C)NC(=O)N(CC(O)CN2C(=O)NC(C)(C)C2=O)C1=O	none
CC(C)Oc1ccc(-c2cc(=O)[nH]c(=O)[nH]2)cc1	none
Cc1nccn1-c1ccc(C(F)(F)F)cc1NC=O	none
COc1ccc(-c2noc(CCCc3ccccc3)n2)cc1OC	CYP2C9 inh 61, CYP2C19 inhib 80 (no result: sEH inhibitor, sEH act)
COc1ccc(C(=O)NCCc2nnc(SCC(=O)Nc3ccccc3C(C)C)n2C)cc1	none
O=c1[nH]nc(Cc2ccc(-c3ccc(Cl)cc3)o2)c2ccccc12	none
Cc1cc2c(c(=O)n1Cc1cccnc1)C(c1ccccc1)C(C#N)=C(N)O2 (stereo unspecified)	none (no result: sEH inhibitor, sEH act)
Cc1cccc(-c2cc(C(=O)Nc3sc(C)c(C)c3C(N)=O)c3ccccc3n2)c1	CYP2C9 inh 69
CCOC(=O)C1CCCN(CC(=O)Nc2c(C(=O)OC)[nH]c3ccc(C)cc23)C1 (stereo unspecified)	CYP2C9 inh 59.6
Cc1nc(C(=O)Nc2ccc(F)cc2)nn1-c1ccc([N+](=O)[O-])cc1	none
CCC(=O)N1CCN(c2ccc(NC(=O)c3c(F)c(F)c(OC)c(F)c3F)cc2)CC1	none
CN(C)c1nc(C(=O)Nc2ccccc2)nc(N(C)C)n1	none
CCSc1nnc(CNc2ccc(F)cc2)n1CC1CCCO1 (stereo unspecified)	none
COc1ccc(Cn2c(CCC(=O)Nc3ccc(C)cc3)nc3cccnc32)cc1	CYP2C19 inhib 60.9
Cc1ccc(Cn2nc(C)c(NC(=O)C3(C)CC3(Br)Br)c2C)cc1 (stereo unspecified)	none (no result: CYP2C19 act, CYP2C9 inh, CYP2C9 act, CYP2C19 inhib)
CCOCCc1nnc(NC(=O)c2ccc(OC)c(OC)c2)s1	none
CCOC(=O)c1ccc(NCc2ccc(N(C)C)cc2)cc1	CYP2C19 inhib 54
O=C1c2ccccc2C(Nc2ccc(-c3nc4ccccc4[nH]3)cc2)N1Cc1ccco1 (stereo unspecified)	CYP2C9 inh 86.7, CYP2C19 inhib 73.2
CCCc1cc(=O)n2[nH]c(NCc3ccc(Cl)cc3Cl)nc2n1	none
O=C(NC1CCCCCCC1)c1ccc(CNc2c(N3CCOCC3)c(=O)c2=O)cc1	none (no result: sEH inhibitor, sEH act)
COc1ccc(CCN(C(=O)C(F)(F)F)C(C(=O)NC2CCCC2)c2cccs2)cc1 (stereo unspecified)	CYP2C9 inh 77.1, CYP2C19 inhib 62.9
COc1ccc(C(=O)CSc2nn3c(=O)c(C(C)(C)C)nnc3s2)cc1	none
Cc1cccn2c(=O)c3cc(C(=O)NCCCn4ccnc4)n(C)c3nc12	CYP2C9 inh 60 (no result: sEH inhibitor, sEH act)
O=C1CSC(c2cn(-c3ccccc3)nc2-c2ccc3c(c2)OCCO3)N1CCN1CCOCC1 (stereo unspecified)	CYP2C9 inh 78, CYP2C19 inhib 81
COc1cc(S(=O)(=O)N(C)C)ccc1F	none (no result: CYP2C19 act, CYP2C9 inh, CYP2C9 act, CYP2C19 inhib)
Cc1cc(C(=O)N2CCN(Cc3ccccc3)CC2)on1	CYP2C19 inhib 95.1 (no result: sEH inhibitor, sEH act)
Cc1ccccc1NC(=O)CC1(c2ccc(N(C)C)cc2)C(=O)c2ccccc2C1=O	CYP2C19 inhib 56
N#CC(C#N)=CC1=C2OC(c3ccccc3)=CC(c3ccccc3)=C2CCC1	CYP2C9 inh 79.2
COc1ccc(NC(=O)CN(C)S(=O)(=O)c2ccccc2)cc1	CYP2C9 inh 54.6, CYP2C19 inhib 61.5
COCc1cc(C)nc(SCC(=O)Nc2cccc3cccnc23)c1C#N	none
Cc1ccc(C(=O)Nc2ccc3nc(C)sc3c2)s1	CYP2C9 inh 86.6
CSc1ccccc1C(=O)NCCSC(C)(C)C	none
CCN(CC)C(=O)c1sc(NC(=O)c2ccc(C)c([N+](=O)[O-])c2)c(C#N)c1C	none
Cc1ccc(S(=O)(=O)c2c(COC(=O)c3ccccc3Cl)c(-c3ccccc3)nn2C)cc1	CYP2C9 inh 70, CYP2C19 inhib 50
O=C(NC12CC3CC(CC(C3)C1)C2)N1CC2Cc3cccc(=O)n3C(C2)C1 (stereo unspecified)	sEH inhibitor 86.2
O=C1c2ccccc2-c2c1cccc2C(=O)N1CCOCC1	none (no result: CYP2C19 act, CYP2C9 inh, CYP2C9 act, CYP2C19 inhib)
Cc1cc(C)n2nc(SCc3nnc(SCc4ccccc4C)s3)nc2n1	CYP2C19 inhib 77.1
Cc1ccccc1NC(=O)NCCCN1CCN(c2ccccc2)CC1	none
COc1ccc(-c2noc(N3CCC(C(=O)N4CCN(c5ccccn5)CC4)CC3)n2)cc1	none
Cc1ccc(NC(=O)N2CCC(C(=O)Nc3ccc(C)cc3C)CC2)cc1	none (no result: CYP2C19 act, CYP2C9 inh, CYP2C9 act, CYP2C19 inhib)
